Reference: PubChem BioAssay (NCI)
Compounds without any hit were thinned out: in the full panel of roughly 79,000, 15% have a hit. The source made the active and inactive calls. Cut-off read from the data, not from the text of the source: active = growth inhibition above about 70%; inactive = the rest.

Assay: NCI Yeast Anticancer Drug Screen. Data for the mec2-1 strain (AID 157)
Details: S. cerevisiae mec2-1 strain, at 5.0 µM (retest, dose inferred, filed as 0.5), active compounds read high
How it was run: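 Test agents were screened against the mec2-1 yeast strain, with defined DNA repair or cell cycle alteration. Growth was scored as inhibition against vehicle-only controls.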
For `Cc1cccc2c(C(O)CBr)cc(-c3ccc(Cl)cc3)nc12` (stereo not given), the growth inhibition was 1% (inactive).
In the case of `CN(C)C[C@H]1CC[C@@H](CN(C)C)C1=O`, the growth inhibition is reported as 9% (inactive).
In the case of `CC1=C(SCCO)C(=O)c2ccccc2C1=O`, the growth inhibition is reported as -22% (inactive).
For `COC(=O)CCNc1c2ccccc2nc2cccc([N+](=O)[O-])c12`, the growth inhibition was 90% (active).
With `CC(/C=C/c1ccc2c(c1)OCO2)[N+](=O)[O-]` (stereo not given) the growth inhibition was 2% (inactive).
With `COC(=O)C1=C(C)NC(C)=C(C(=O)OCCCN2CCC(c3ccccc3)(c3ccccc3)CC2)C1c1cccc([N+](=O)[O-])c1` (stereo not given) the growth inhibition was 9% (inactive).
In the case of `CCOC(=O)c1cnc2c(C(F)(F)F)cccc2c1N=[N+]=[N-]`, the growth inhibition is reported as 2% (inactive).
With `O=[N+]([O-])c1cc2no[n+]([O-])c2cc1N1CCCCC1` the growth inhibition was 41% (inactive).
For `COC(=O)c1ccc(NCC2=CC(=O)C=CC2=O)cc1O`, the growth inhibition was 13% (inactive).
With `CCCCCCCCNC(=O)C1=C(C)NC(C)=C(C(=O)NCCCCCCCC)C1` the growth inhibition was -7% (inactive).
With `S=C(Nc1ccc(Cl)c(Cl)c1)SCc1ccc2c(c1)OCO2` the growth inhibition was 78% (active).
With `O=S(=O)(CCCl)c1ccccc1Cl` the growth inhibition was -36% (inactive).
In the case of `Nc1ccccc1CC(O)C(=O)O` (stereo not given), the growth inhibition is reported as 3% (inactive).
For `CN(C)c1ccc(Sc2ccc3nc(N)nc(N)c3c2)cc1`, the growth inhibition was 28% (inactive).
In the case of `CC(C)C1=CCC2C(=C1)CCC1C(C)(C(=O)O)CCCC21C` (stereo not given) (tested in a mixture with another compound), the growth inhibition is reported as 29% (inactive).
For `Cc1ccc(S(=O)(=O)Oc2cc(Cl)c(Cl)cc2Cl)cc1`, the growth inhibition was -29% (inactive).
With `CSC(=S)Nc1cc(C)ccn1` the growth inhibition was 52% (inactive).
In the case of `CC(C)c1cc(C(C)C)c(O)c(C([O-])[O-])c1.CC(C)c1cc(C(C)C)c(O)c(C([O-])[O-])c1.CC(C)c1cc(C(C)C)c(O)c(C([OH2+])[OH2+])c1.CC(C)c1cc(C(C)C)c(O)c(C([OH2+])[OH2+])c1.[Cu+2].[Cu+2].[OH3+].[OH3+]`, the growth inhibition is reported as 1% (inactive).
With `Cc1cc(I)ccc1N` the growth inhibition was 51% (inactive).
With `CC(Br)C(=O)c1ccc2cc(Br)c3ccccc3c2c1` (stereo not given) the growth inhibition was -5% (inactive).
In the case of `O=C(Nc1ccccc1)OCCc1ccc(Cl)c(Cl)c1`, the growth inhibition is reported as 0% (inactive).
With `O=Cc1cccc2ccc3ccccc3c12` the growth inhibition was -45% (inactive).
For `O=[N+]([O-])CC(SCc1ccccc1)c1ccc2c(c1)OCO2` (stereo not given), the growth inhibition was 26% (inactive).
For `CC1(Cl)CC(O)C2(CC1Br)C1(C)OC1C1OC1(Br)C2(C)C` (stereo not given), the growth inhibition was 0% (inactive).
For `Cc1cc(O)cc(O)c1N=Nc1ccc([N+](=O)[O-])cc1`, the growth inhibition was 54% (inactive).
In the case of `CCCCCCCCCCCCCC[N+](C)(CC(=O)[O-])Cc1ccccc1` (stereo not given), the growth inhibition is reported as 32% (inactive).
In the case of `CC1=NN(c2cccc(Cl)c2)C(=O)C1`, the growth inhibition is reported as 74% (active).
In the case of `CC(=O)OCc1ccc(O)c(C=O)c1`, the growth inhibition is reported as 0% (inactive).
For `Cc1ccc2ccc3cccc4ccc1c2c34`, the growth inhibition was 3% (inactive).
In the case of `Cc1nc(-[n+]2nc(-c3ccncc3)nn2-c2ccccc2)sc1C`, the growth inhibition is reported as 0% (inactive).
With `C(CCSC1=NCCN1)CSC1=NCCN1` (tested in a mixture with another compound) the growth inhibition was 43% (inactive).
In the case of `CCCCCCCCCCC(=O)Cl`, the growth inhibition is reported as 100% (active).
For `COC1C=COC2(C)Oc3c(C)c(O)c4c(c3C2=O)/C(=N/C2CCC(O)OC2C)C=C(NC(=O)/C(C)=C\C(=O)C2CC2C(O)C(C)C(O)C(C)C(OC(C)=O)C1C)C4=O` (stereo not given), the growth inhibition was 2% (inactive).
In the case of `S=c1[nH]nc(Nc2ccc(Cl)cc2)s1`, the growth inhibition is reported as -49% (inactive).
With `O=C1CSC(/C=C/c2ccccc2)N1c1ccc(-c2ccc(-n3c(-c4ccccc4)nc4ccccc4c3=O)cc2)cc1` (stereo not given) the growth inhibition was 0% (inactive).
With `O=C1C=CC(=O)N1c1ccc2c(c1)Cc1cc(NC(=O)C(F)(F)F)ccc1-2` the growth inhibition was 87% (active).
In the case of `Brc1ccc(-c2cc3c(cc2C2SCCS2)OCO3)cc1`, the growth inhibition is reported as -57% (inactive).
In the case of `Oc1ccc2ccccc2c1C(c1ccc(Cl)cc1)c1c(O)ccc2ccccc12`, the growth inhibition is reported as 99% (active).
For `C[CH2][Sn]([CH2]C)([O]C(=O)C(OC(C)=O)c1ccccc1)[O]C(=O)C(OC(C)=O)c1ccccc1` (stereo not given), the growth inhibition was -13% (inactive).
With `Cc1ccc2ccc(O)cc2c1` the growth inhibition was -10% (inactive).

Same assay, conditions: S. cerevisiae mec2-1 strain, at 11.0 µM, active compounds read high
For `Cc1cccc2c(C(O)CBr)cc(-c3ccc(Cl)cc3)nc12` (stereo not given), the growth inhibition was 99% (active).
In the case of `CN(C)C[C@H]1CC[C@@H](CN(C)C)C1=O`, the growth inhibition is reported as 16% (inactive).
With `CC1=C(SCCO)C(=O)c2ccccc2C1=O` the growth inhibition was 0% (inactive).
With `COC(=O)CCNc1c2ccccc2nc2cccc([N+](=O)[O-])c12` the growth inhibition was 98% (active).
With `CC(/C=C/c1ccc2c(c1)OCO2)[N+](=O)[O-]` (stereo not given) the growth inhibition was 100% (active).
With `COC(=O)C1=C(C)NC(C)=C(C(=O)OCCCN2CCC(c3ccccc3)(c3ccccc3)CC2)C1c1cccc([N+](=O)[O-])c1` (stereo not given) the growth inhibition was 98% (active).
In the case of `CCOC(=O)c1cnc2c(C(F)(F)F)cccc2c1N=[N+]=[N-]`, the growth inhibition is reported as -4% (inactive).
For `O=[N+]([O-])c1cc2no[n+]([O-])c2cc1N1CCCCC1`, the growth inhibition was 98% (active).
For `COC(=O)c1ccc(NCC2=CC(=O)C=CC2=O)cc1O`, the growth inhibition was 70% (active).
With `CCCCCCCCNC(=O)C1=C(C)NC(C)=C(C(=O)NCCCCCCCC)C1` the growth inhibition was 0% (inactive).
For `S=C(Nc1ccc(Cl)c(Cl)c1)SCc1ccc2c(c1)OCO2`, the growth inhibition was 100% (active).
In the case of `O=S(=O)(CCCl)c1ccccc1Cl`, the growth inhibition is reported as 19% (inactive).
In the case of `Nc1ccccc1CC(O)C(=O)O` (stereo not given), the growth inhibition is reported as 14% (inactive).
For `CN(C)c1ccc(Sc2ccc3nc(N)nc(N)c3c2)cc1`, the growth inhibition was -4% (inactive).
For `CC(C)C1=CCC2C(=C1)CCC1C(C)(C(=O)O)CCCC21C` (stereo not given) (tested in a mixture with another compound), the growth inhibition was 15% (inactive).
With `Cc1ccc(S(=O)(=O)Oc2cc(Cl)c(Cl)cc2Cl)cc1` the growth inhibition was -5% (inactive).
With `CSC(=S)Nc1cc(C)ccn1` the growth inhibition was 39% (inactive).
With `CC(C)c1cc(C(C)C)c(O)c(C([O-])[O-])c1.CC(C)c1cc(C(C)C)c(O)c(C([O-])[O-])c1.CC(C)c1cc(C(C)C)c(O)c(C([OH2+])[OH2+])c1.CC(C)c1cc(C(C)C)c(O)c(C([OH2+])[OH2+])c1.[Cu+2].[Cu+2].[OH3+].[OH3+]` the growth inhibition was 36% (inactive).
With `Cc1cc(I)ccc1N` the growth inhibition was -2% (inactive).
For `CC(Br)C(=O)c1ccc2cc(Br)c3ccccc3c2c1` (stereo not given), the growth inhibition was 6% (inactive).
For `O=C(Nc1ccccc1)OCCc1ccc(Cl)c(Cl)c1`, the growth inhibition was -3% (inactive).
With `O=Cc1cccc2ccc3ccccc3c12` the growth inhibition was 1% (inactive).
For `O=[N+]([O-])CC(SCc1ccccc1)c1ccc2c(c1)OCO2` (stereo not given), the growth inhibition was 76% (active).
With `CC1(Cl)CC(O)C2(CC1Br)C1(C)OC1C1OC1(Br)C2(C)C` (stereo not given) the growth inhibition was -23% (inactive).
With `Cc1cc(O)cc(O)c1N=Nc1ccc([N+](=O)[O-])cc1` the growth inhibition was 8% (inactive).
In the case of `CCCCCCCCCCCCCC[N+](C)(CC(=O)[O-])Cc1ccccc1` (stereo not given), the growth inhibition is reported as 99% (active).
In the case of `CC1=NN(c2cccc(Cl)c2)C(=O)C1`, the growth inhibition is reported as -5% (inactive).
For `CC(=O)OCc1ccc(O)c(C=O)c1`, the growth inhibition was -29% (inactive).
With `Cc1ccc2ccc3cccc4ccc1c2c34` the growth inhibition was 2% (inactive).
In the case of `Cc1nc(-[n+]2nc(-c3ccncc3)nn2-c2ccccc2)sc1C`, the growth inhibition is reported as -3% (inactive).
For `C(CCSC1=NCCN1)CSC1=NCCN1` (tested in a mixture with another compound), the growth inhibition was 94% (active).
For `CCCCCCCCCCC(=O)Cl`, the growth inhibition was -9% (inactive).
In the case of `COC1C=COC2(C)Oc3c(C)c(O)c4c(c3C2=O)/C(=N/C2CCC(O)OC2C)C=C(NC(=O)/C(C)=C\C(=O)C2CC2C(O)C(C)C(O)C(C)C(OC(C)=O)C1C)C4=O` (stereo not given), the growth inhibition is reported as -6% (inactive).
In the case of `S=c1[nH]nc(Nc2ccc(Cl)cc2)s1`, the growth inhibition is reported as -6% (inactive).
With `O=C1CSC(/C=C/c2ccccc2)N1c1ccc(-c2ccc(-n3c(-c4ccccc4)nc4ccccc4c3=O)cc2)cc1` (stereo not given) the growth inhibition was 1% (inactive).
For `O=C1C=CC(=O)N1c1ccc2c(c1)Cc1cc(NC(=O)C(F)(F)F)ccc1-2`, the growth inhibition was 42% (inactive).
In the case of `Brc1ccc(-c2cc3c(cc2C2SCCS2)OCO3)cc1`, the growth inhibition is reported as -31% (inactive).
In the case of `Oc1ccc2ccccc2c1C(c1ccc(Cl)cc1)c1c(O)ccc2ccccc12`, the growth inhibition is reported as -39% (inactive).
In the case of `C[CH2][Sn]([CH2]C)([O]C(=O)C(OC(C)=O)c1ccccc1)[O]C(=O)C(OC(C)=O)c1ccccc1` (stereo not given), the growth inhibition is reported as 14% (inactive).
For `Cc1ccc2ccc(O)cc2c1`, the growth inhibition was -32% (inactive).
